AmpC detergent: AmpC beta-lactamase inhibition with detergent present; AID 485294; AmpC hydrolysis of nitrocefin, absorbance 480 nm, 0.01% Triton; actives 0.041% (n = 370,000); Potency, µM (top dose mostly 114 µM), for the others: top-dose activity change, negative = inhibition, hits mostly inhibitors; P00811;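 note: 0% = no-compound wells and -100% = no-enzyme wells; nearly all actives have a fitted effect of over 25% in size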
Target sequence (P00811 whole entry, looked up): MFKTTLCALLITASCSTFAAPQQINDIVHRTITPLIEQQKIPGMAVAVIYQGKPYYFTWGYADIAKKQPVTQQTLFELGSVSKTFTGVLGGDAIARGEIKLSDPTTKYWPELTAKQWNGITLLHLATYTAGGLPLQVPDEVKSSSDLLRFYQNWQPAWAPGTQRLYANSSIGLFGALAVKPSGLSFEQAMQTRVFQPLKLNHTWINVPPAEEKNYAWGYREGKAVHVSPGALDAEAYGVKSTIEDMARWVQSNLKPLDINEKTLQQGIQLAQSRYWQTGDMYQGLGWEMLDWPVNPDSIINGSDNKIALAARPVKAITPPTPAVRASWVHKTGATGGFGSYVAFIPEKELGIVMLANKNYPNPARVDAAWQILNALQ
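AmpC (5.3 nM in the dispensed reagent) in 20 mM phosphate pH 7.0 with 0.01% (detergent screen) or 0.0001% Triton X-100 was preincubated with compounds for 15 min at room temperature. Nitrocefin was then added from an 800 uM solution, and hydrolysis was followed at 480 nm.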
AmpC no deterg: inhibitors of E. coli AmpC beta-lactamase without detergent. AmpC nitrocefin hydrolysis, absorbance 480 nm, 0.0001% Triton. actives 0.52% (n = 330,000). Potency, µM (top dose mostly 57.1 µM), inactives show at the highest dose activity change, negative = inhibition, hits mostly inhibitors;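 note: plate controls were no compound for no effect and no enzyme for full effect; nearly all actives have a fitted effect of over 20% in size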
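20 mM phosphate pH 7.0 + 0.01% (detergent screen) or 0.0001% Triton X-100; 5.3 nM AmpC reagent; cpd preinc 15 min RT; nitrocefin (800 uM stock) to start; A480 q20 s × 4 min; Activity was normalised to no-enzyme and no-compound control wells.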
Pf growth 96h: inhibits malaria parasite growth, 96 h; actives 6.9% (n = 320,000); Potency, µM (doses to about 28.7 µM), without a hit: at the top dose activity change, negative = inhibition, usual class: inhibitors; P. falciparum luciferase reporter growth, 96 h; note: % is set by controls: 0 for no effect and ±100 for the full control effect
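Compounds incubated with erythrocytes infected by luciferase-expressing P. falciparum (2% hematocrit, 0.05% parasitemia final) for 96 hours, 37 C in 5% CO2. Growth inhibition scored as decreased luciferase luminescence.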
Pf growth 48h: P. falciparum growth inhibition at 48 hours (one generation) | AID 504832 | P. falciparum luciferase growth in erythrocytes, 48 h | actives 5.9% (n = 310,000) | Potency, µM (doses to about 28.7 µM), inactives show at the top dose activity change, negative = inhibition, hits mostly inhibitors; note: % is set by controls: 0 for no effect and ±100 for the full control effect
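In quantitative HTS format, infected erythrocytes bearing luciferase-reporter parasites were treated for a single generation at 37 C. Luminescence after adding detection reagent served as the growth measure.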
SARS PLpro yeast: SARS-CoV PLP inhibition in yeast | AID 485353 | Potency, µM (series often up to 32.9 µM), for inactives: at the top dose activity, positive = growth rescue, usual class: activators | actives 0.19% (n = 330,000) | S. cerevisiae expressing SARS-CoV PLpro, growth rescue; calls by dose curve; note: 0% is about no effect; nearly all actives have a fitted effect of over 55% in size
Sm TGR block: blocks Schistosoma mansoni thioredoxin glutathione reductase. purified TGR, DTNB reduction, TNB absorbance 405 nm. Q962Y6. Potency, µM (titrated, usually from 114 µM), inactives show top-dose activity change, negative = inhibition, hits mostly inhibitors. AID 485364. actives 3% (n = 360,000); note: % is set by controls: 0 for no effect and ±100 for the full control effect; nearly all actives have a fitted effect of over 60% in size
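First, TGR (20 nM dispensed) and NADPH were mixed with compound. Second, a 15 min room-temperature incubation followed. Third, further NADPH and then DTNB were added to start the reaction. Finally, TNB absorbance was monitored kinetically.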
* marks the source's active call; other numbers are inactive results. An excerpt weighted towards active compounds, which were near 12% of everything screened. Unless noted, calls come from the whole dose curve; as a rule, active = well fitted curve in the direction sought with a large enough effect; inconclusive = small, poorly fitted or top-dose-only effect, or another doubt; inactive = no such curve, though single readings can be large; an effect the other way counts as inactive or inconclusive. Potency is the fitted concentration of half-maximal effect.

How did CN(CC(=O)Nc1ccc(Cl)c(Cl)c1)C(=O)C1CCC1 do in these assays?
AmpC no deterg: -30%; SARS PLpro yeast: 1%

How did CCCCCCCN1C2=NCCN2c2ccccc21 do in these assays?
AmpC detergent: 0%; AmpC no deterg: 31%; Pf growth 96h: inconclusive; Pf growth 48h: inconclusive; SARS PLpro yeast: -1%; Sm TGR block: 8%

How did CCC(=O)c1ccc(OCC(=O)OCC(=O)NCC2CCCCC2)cc1 do in these assays?
AmpC detergent: -13%; AmpC no deterg: -6%; Pf growth 96h: 28%; Pf growth 48h: -1%; SARS PLpro yeast: -7%; Sm TGR block: 1%

How did Cc1ccc(-c2noc(CCC(=O)NCCN3CCc4ccccc4C3)n2)cc1 do in these assays?
AmpC detergent: -9%; AmpC no deterg: 101%; Pf growth 96h: inconclusive; Pf growth 48h: inconclusive; SARS PLpro yeast: 9%; Sm TGR block: -5%

What do the screens show for `CCOC(=O)N/N=C(C)/C=C/c1ccco1`?
AmpC detergent: -12%; AmpC no deterg: -6%; Pf growth 96h: inconclusive; Pf growth 48h: -15%; SARS PLpro yeast: 4%; Sm TGR block: 32µM*

Results for N#Cc1cccc(S(=O)(=O)N2CCN(c3ccnc4cc(Cl)ccc34)CC2)c1 ?
AmpC detergent: inconclusive; AmpC no deterg: 22%; Pf growth 96h: 2.3µM*; Pf growth 48h: 13µM*; SARS PLpro yeast: -4%; Sm TGR block: 2%

How did O=[N+]([O-])c1ccc(/C([O-])=C(/C(=S)Nc2ccccc2F)[n+]2ccccc2)cc1 do in these assays?
AmpC detergent: 8%; AmpC no deterg: -27%; Pf growth 96h: 1%; Pf growth 48h: 38%; SARS PLpro yeast: 0%; Sm TGR block: 41%

Results for Cc1ccc(OCC(=O)Nc2ccc3nc(SCC(=O)N4CCCC4)sc3c2)cc1 ?
AmpC detergent: 19%; Sm TGR block: 0%

What do the screens show for `Cc1ncsc1C(=O)N1N=C2/C(=C/c3ccccc3)CCCC2C1c1ccccc1` (configuration not stated)?
AmpC detergent: -3%; AmpC no deterg: 45%; Pf growth 96h: inconclusive; Pf growth 48h: inconclusive; SARS PLpro yeast: -12%; Sm TGR block: 12%

How did Cc1noc(C)c1COc1cccc(C(=O)N2CCN(C/C=C/c3ccccc3)CC2)c1 do in these assays?
AmpC detergent: 7%; AmpC no deterg: 180%; Pf growth 48h: 10µM*; SARS PLpro yeast: 0%; Sm TGR block: -18%

How did CSc1ccc(CCNC(=O)C2CCN(c3ncnc4c3nc3n4CCCCC3)CC2)cc1 do in these assays?
AmpC detergent: -1%; Sm TGR block: -4%

How did CC(C)(C)OC(=O)N1CCC(c2c(C(=O)NC3CC3)cnn2-c2ccccc2)CC1 do in these assays?
AmpC detergent: -1%; AmpC no deterg: 66%; Pf growth 96h: 15%; Pf growth 48h: 12µM*; SARS PLpro yeast: 1%; Sm TGR block: -32%

How did CCOC(=O)c1c(-c2ccccc2)csc1NC(=O)CSc1nc(N)cc(N)n1 do in these assays?
AmpC detergent: 1%; AmpC no deterg: -42%; Pf growth 96h: 3.3µM*; Pf growth 48h: 3%; SARS PLpro yeast: 5%; Sm TGR block: 5%

What do the screens show for `CN1CCN(C(=O)C2=C[C@@H](c3ccc(Br)cc3)C[C@@H](OCc3ccc(CO)cc3)O2)CC1`?
AmpC detergent: -4%; AmpC no deterg: 206%; Pf growth 96h: inconclusive; Pf growth 48h: inconclusive; SARS PLpro yeast: -3%; Sm TGR block: -30%

How did CCCS(=O)(=O)c1c(S(=O)(=O)CCC)c2c3ccccc3ccn2c1C(=O)OC do in these assays?
AmpC detergent: -3%; AmpC no deterg: 162%; Pf growth 96h: 45%; Pf growth 48h: 12µM*; SARS PLpro yeast: -6%; Sm TGR block: inconclusive

Results for O=c1[nH]c(=O)n(-c2ccccc2)c(O)c1/C=C1/C(c2ccccc2)=Nc2ccccc21 ?
AmpC detergent: -10%; AmpC no deterg: -43%; Pf growth 96h: 9.3µM*; Pf growth 48h: inconclusive; SARS PLpro yeast: -68%; Sm TGR block: -15%

Results for Cc1nn(CCC(=O)N2CCN(c3ccccc3)CC2)c(C)c1S(=O)(=O)N1CCCC1 ?
AmpC detergent: 16%; Sm TGR block: 0%

How did CC(=O)NNC(=S)Nc1cc(S(=O)(=O)N(C)C)ccc1C do in these assays?
AmpC detergent: 4%; AmpC no deterg: 4%; Pf growth 96h: 8%; Pf growth 48h: -20%; SARS PLpro yeast: 10%; Sm TGR block: -22%

Results for CCOC(=O)c1ccc(NC(=O)NC2CCN(CC(=O)NCc3ccc4c(c3)OCO4)CC2)cc1 ?
AmpC detergent: -12%; AmpC no deterg: -14%; Pf growth 96h: 27%; Pf growth 48h: inconclusive; SARS PLpro yeast: -1%; Sm TGR block: 6%

Results for O=C(c1c[nH]c(C(=O)C(Cl)(Cl)Cl)c1)c1ccccc1Br ?
AmpC detergent: inconclusive; AmpC no deterg: -12%; Pf growth 96h: inconclusive; Pf growth 48h: 13µM*; SARS PLpro yeast: -1%; Sm TGR block: -4%

How did CC(C)CN(CCNC(=O)c1cn(C)c2ccc(S(=O)(=O)N3CCOCC3)cc2c1=O)CC(C)C do in these assays?
AmpC detergent: -1%; Sm TGR block: 3%

Results for CC(NC(=O)Cn1cc2c(n1)CCCCC2)c1ccccc1 (configuration not stated) ?
AmpC detergent: inconclusive; AmpC no deterg: inconclusive; Pf growth 96h: -28%; Pf growth 48h: -20%; SARS PLpro yeast: -1%; Sm TGR block: 4%

Results for Cc1ccc(-n2ncc3c(NCc4ccccn4)ncnc32)c(C)c1 ?
AmpC detergent: inconclusive; AmpC no deterg: 0%; Pf growth 96h: inconclusive; Pf growth 48h: inconclusive; SARS PLpro yeast: 1%; Sm TGR block: 0%

What do the screens show for `COc1ccc(C)cc1NC(=O)C(CCS(C)(=O)=O)NC(C)=O` (configuration not stated)?
AmpC detergent: inconclusive; AmpC no deterg: inconclusive; Pf growth 96h: 36%; Pf growth 48h: 14%; SARS PLpro yeast: 8%; Sm TGR block: 2%

How did S=C(Nc1cccnc1)Nc1cccc2cnccc12 do in these assays?
AmpC detergent: inconclusive; AmpC no deterg: -13%; Pf growth 96h: 1%; Pf growth 48h: 6%; SARS PLpro yeast: -5%; Sm TGR block: 45µM*

Screens (PubChem BioAssay)
